KDM4E inh – qHTS Assay for Inhibitors of Human Jumonji Domain Containing 2E (JMJD2E); JMJD2E catalytic domain, FDH-coupled NADH fluorescence (FDH is formaldehyde dehydrogenase); Lysine-specific demethylase 4E (Homo sapiens), B2RXH2; hit rate 1.6% among 230,000; Potency, µM (top dose mostly 57.1 µM), for inactives: top-dose activity change, negative = inhibition, actives largely listed as inhibitors; active = well fitted inhibition curve with a large enough effect, not every such curve was filed as active; inconclusive = small, poorly fitted or top-dose-only effect, or another doubt; inactive = no such curve, though single readings can be large or run the other way;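 note: potency is the fitted concentration of half-maximal effect; 0% = wells with enzyme and -100% = buffer wells without enzyme; nearly all actives have a fitted effect of over 50% in size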
Target sequence (B2RXH2 1-337 limits assumed): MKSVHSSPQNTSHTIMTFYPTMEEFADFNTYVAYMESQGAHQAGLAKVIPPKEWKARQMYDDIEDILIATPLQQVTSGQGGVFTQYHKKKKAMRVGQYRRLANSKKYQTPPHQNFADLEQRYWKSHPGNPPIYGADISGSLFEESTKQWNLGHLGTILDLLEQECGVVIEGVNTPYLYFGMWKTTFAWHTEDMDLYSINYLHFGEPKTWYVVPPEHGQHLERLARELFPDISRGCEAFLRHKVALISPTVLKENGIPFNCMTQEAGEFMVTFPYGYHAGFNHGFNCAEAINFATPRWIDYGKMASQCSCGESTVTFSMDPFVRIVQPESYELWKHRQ
G9a block – qHTS Assay for Inhibitors of Histone Lysine Methyltransferase G9a; G9a H3K9 monomethylation, AlphaScreen, 2 h; Potency, µM (doses to about 102 µM), for inactives: at the top dose activity, negative = inhibition, hits mostly inhibitors; hit rate 8.8% among 350,000; AID 504332, 2011; note: potency is the fitted concentration of half-maximal effect; % is set by controls: 0 for no effect and ±100 for the full control effect; nearly all actives have a fitted effect of over 75% in size
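Quantitative HTS format: methyltransferase activity on a biotin-tagged H3K9 peptide is measured by AlphaScreen, using a rabbit anti-monomethyl-H3K9 antibody with streptavidin donor and anti-IgG acceptor beads. Final levels are 20 nM enzyme, 500 nM peptide, 20 uM SAM; 2 h RT.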
LMNA splice mod – qHTS Assay for Modulators of Lamin A Splicing | hit rate 0.01% among 200,000 | AID 1487, 2009 | Potency, µM (series often up to 46.1 µM), for the others: at the top dose ratio change, negative = inhibition, actives largely listed as inhibitors | HeLa LMNA splicing GFP/RFP minigene ratio, 48 h; active = well fitted inhibition curve with a large enough effect in the signal ratio, with a control signal flat, not every such curve was filed as active; inconclusive = small, poorly fitted or top-dose-only effect, or effect the other way, or a change in a side signal; the % refers to the signal ratio; note: potency is the fitted concentration of half-maximal effect; % is set by controls: 0 for no effect and ±100 for the full control effect
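Read-out is the ratio of GFP to DsRed2 object intensity, acquired by 488 nm laser-scanning cytometry on HeLa lamin A-EGFP minigene reporter cells. Compound incubation 48 hrs at 37 °C in Opti-MEM with 2% FBS; DMSO 0.5% final.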
miR-21 act – qHTS Assay for Modulators of miRNAs and/orActivators of miR-21; Potency, µM (doses to about 38.3 µM), for the others: at the highest dose activity change, positive = activation, most hits filed as activators; AID 2288, 2010; HeLa miR-21 FLuc reporter, luciferase, 48 h; 340,000 tested, under 10 active;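 note: % of control where 0% means no effect; miR-21 action dims this reporter so a rising signal means less miR-21 action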
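Using DMEM plus 10% FBS, HeLa miR-21-FLuc cells are incubated with test compounds (final up to about 40uM) for 48 hours; firefly luciferase signal is then imaged following reagent-mediated lysis.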
ALDH1A1 inh – qHTS Assay for Inhibitors of Aldehyde Dehydrogenase 1 (ALDH1A1); Potency, µM (highest dose often 75.3 µM), inactives show at the top dose activity, negative = inhibition, actives largely listed as inhibitors; hit rate 7.3% among 220,000; AID 1030, 2008; Purified ALDH1A1, NADH fluorescence, propionaldehyde substrate; Aldehyde dehydrogenase 1A1 (Homo sapiens), P00352; active = well fitted inhibition curve with a large enough effect, not every such curve was filed as active; inconclusive = small, poorly fitted or top-dose-only effect, or another doubt; inactive = no such curve, though single readings can be large or run the other way;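 note: potency is the fitted concentration of half-maximal effect; plate controls were no enzyme wells and a reference inhibitor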
Target sequence (P00352 whole entry, looked up): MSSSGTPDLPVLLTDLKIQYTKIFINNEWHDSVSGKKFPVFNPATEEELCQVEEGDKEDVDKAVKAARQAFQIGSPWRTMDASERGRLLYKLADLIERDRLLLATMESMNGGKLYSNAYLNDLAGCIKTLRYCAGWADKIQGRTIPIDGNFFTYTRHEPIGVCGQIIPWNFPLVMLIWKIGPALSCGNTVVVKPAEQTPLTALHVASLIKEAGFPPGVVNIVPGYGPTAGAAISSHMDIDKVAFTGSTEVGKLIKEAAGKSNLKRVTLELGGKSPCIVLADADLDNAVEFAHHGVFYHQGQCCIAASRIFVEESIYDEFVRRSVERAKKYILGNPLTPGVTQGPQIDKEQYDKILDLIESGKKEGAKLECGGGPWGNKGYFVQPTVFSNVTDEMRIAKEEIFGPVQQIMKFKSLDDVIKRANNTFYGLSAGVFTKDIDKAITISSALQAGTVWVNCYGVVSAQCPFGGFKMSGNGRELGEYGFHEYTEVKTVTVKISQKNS
Sfp PPTase inh – qHTS Assay for Inhibitors of Bacillus subtilis Sfp phosphopantetheinyl transferase (PPTase) | Biochemical Sfp PPTase activity, qHTS | hit rate 3.5% among 310,000 | AID 1490, 2009 | 4'-phosphopantetheinyl transferase ffp (Bacillus subtilis), Q9F4F7 | Potency, µM, inactives show largest response in the series, negative = inhibition, usual class: inhibitors;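 note: the enzyme is Sfp with the accession as filed and its product quenches rhodamine fluorescence; potency is the fitted concentration of half-maximal effect; 0% = enzyme reaction without inhibitor and -100% = no enzyme wells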
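Compounds were incubated with enzyme (final 15 nM) for 15 min at room temperature before substrate addition started the reaction. Fluorescence at 525 nm excitation, 598 nm emission was recorded immediately and after 30 minutes.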
* marks the source's active call; other numbers are inactive results; ? = inconclusive; / = no result shown; [ ] = remark or other dose. Most compounds without a hit are left out; they make up all but 13% or so of the library. Unless noted, calls come from the whole dose curve; as a rule, active = well fitted curve in the direction sought with a large enough effect; inconclusive = small, poorly fitted or top-dose-only effect, or another doubt; inactive = no such curve, though single readings can be large; an effect the other way counts as inactive or inconclusive.

SMILES | KDM4E inh | G9a block | LMNA splice mod | miR-21 act | ALDH1A1 inh | Sfp PPTase inh
COc1ccc(Nc2nnc(-c3ccncc3)s2)cc1Cl | / | 8.9µM* | / | -21% | / | -6%
CCC(Cc1ccccc1)NC(=O)CCc1ccccc1 (stereo not drawn) | / | / | / | -4% | / | 7%
COc1ccc(C(=O)C2CCCN(C(=O)c3noc4c3CCCC4)C2)cc1F (stereo not drawn) | 6% | -25% | / | -1% | 3.5µM* | -4%
Cc1ccc2nc(-c3ccc4c(c3)NC(=O)CO4)cn2c1 | ? | / | / | -43% | / | -7%
CCOc1cc(CN2CCN(c3cccc(C(F)(F)F)c3)CC2)ccc1OC | ? | 22µM* | -21% | 0% | ? | -27%
O=C1C=C(c2ccc(F)nc2)C[C@@H](c2ccc3c(c2)OCO3)C1 | / | 1%[0.501 µM] | / | / | / | /
N#Cc1nc(Cc2cccc3ccccc23)oc1NCc1ccc(F)cc1 | 1% | 25µM* | ? | 7% | -4% | 22%
COc1ccc(C(=O)c2ccc(N3CCN(C4CC(=O)NC4=O)CC3)cc2)cc1F (stereo not drawn) | -4% | -2%[2.33 µM] | -7% | -9% | 8.9µM* | -7%
CCC12CN3CC(C)(CN(C1)C3c1ccc(O)cc1O)C2=O (stereo not drawn) | / | ? | / | 5% | / | /
CC(C)c1ccc(S(=O)(=O)N2CCN(CC(O)CN3CCOCC3)CC2)cc1 (stereo not drawn) | / | 5%[59 µM] | / | / | / | /
Cc1ccc(-c2nn(-c3ccccc3)cc2C(=O)NCC2CCCO2)cc1 (stereo not drawn) | / | -19% | / | / | / | /
Oc1ccc2c(c1)OCO2 | / | / | / | / | 6% | /
Cc1ccc(NC(=O)c2oc3ccc(S(=O)(=O)N4CCCCCC4)cc3c2C)c(C)c1 | / | 2%[59 µM] | 9%[46 µM] | -4% | / | /
CC(=O)Nc1cccc(-c2csc(NCc3ccccc3)n2)c1 | ? | 11µM* | / | -15% | ? | 40µM*
COc1ccc(/C=N/NC(=O)CNc2c(Br)cc(C)cc2Br)c(C(=O)O)c1OC | 8% | ? | 7%[46 µM] | -10% | 7.1µM* | 16%
Cc1cccc(-c2noc(CN(C3CCCCC3)S(=O)(=O)c3ccc(F)cc3)n2)c1 | / | 33%[59 µM] | / | -18% | / | /
Cc1cc(C)c(NC(=O)C[C@H](CC(=O)O)c2cccc3ccccc23)c(C(=O)N2CCC3(CCCC3)CC2)c1 | 4% | 1%[12.7 µM] | ? | / | -8% | 23%
CCOc1cc(/C=N/NS(=O)(=O)c2ccccc2)ccc1OS(=O)(=O)c1ccc(C)cc1 | -3% | 11µM* | -2% | 10% | 8.9µM* | 8%
Cc1cccc(NC(=S)NCC23C=CC(O2)C2C(=O)N(c4ccc(Cl)cc4)C(=O)C23)c1 (stereo not drawn) | 6% | 1.1µM* | ? | -3% | 1.4µM* | 35µM*
COc1ccc(NS(=O)(=O)c2ccc(NC(=O)N3CCCC3)cc2)cc1 | / | -2%[59 µM] | ? | 14% | / | /
Cc1ccc([N+](=O)[O-])c(NC(=O)COC(=O)C2CC3CCCC(C2)C3=O)c1C (stereo not drawn) | / | 79µM* | / | -1% | / | 14%
CCOc1ccc(CN2CCNC(=O)C2CC(=O)NCCc2nc(C)c3c(n2)CCC3)cc1 (stereo not drawn) | / | 15%[12.7 µM] | / | 0% | / | 14%
Cc1cccc(C)c1NC(=O)CN(C)C(=O)C1CCCCC1 | / | 12%[12.7 µM] | / | / | / | /
CN(C)CCCN(C(=O)c1ccco1)c1nc2ccc(Cl)cc2s1 | -7% | ? | ? | -24% | 0% | -7%
O=C(CSc1ccccc1)Nc1ccc2c(c1)OCCO2 | / | 79µM* | / | -43% | / | 10%
SMILES | KDM4E inh | G9a block | LMNA splice mod | miR-21 act | ALDH1A1 inh | Sfp PPTase inh
CC(=O)Nc1cc(C(=O)O)ccc1S(=O)(=O)c1ccc(C)cc1 | -1% | 50µM* | 9% | -3% | -7% | 1%
NC(=O)CSc1nnc(Cn2c(=O)sc3ccccc32)n1-c1ccccc1 | -4% | -8%[59 µM] | -4% | -9% | -6% | 23%
COc1ccc(C(=O)N/N=C/C(=O)c2ccccc2)cc1 | / | 27% | / | -40% | / | 17%
CCCN(CC(=O)Nc1ccccc1OC)C(=O)c1ccc(COc2ccccc2)o1 | / | 18%[12.7 µM] | / | / | / | /
Cn1cnnc1SCC(=O)Nc1ccc2nc(SCc3ccccc3F)sc2c1 | -5% | ? | -18% | -47% | 13µM* | -11%
O=C(O)c1nnsc1-c1ccc(-c2snnc2C(=O)O)cc1 | / | / | / | / | 4µM* | /
CCn1cc(C(=O)Nc2cccc(Cl)c2)c2cc(OC)c(OC)cc2c1=O | / | -8%[59 µM] | / | 27% | / | /
O=C1Nc2ccccc2N=C(c2ccccc2)C1Br (stereo not drawn) | ? | / | ? | -15% | 16µM* | 45µM*
O=C(NNc1ccc(-c2csnn2)cc1)c1ccccc1C(F)(F)F | -10% | 28µM* | / | -4% | 2% | -5%
COc1ccc(OC)c(S(=O)(=O)N2CCC(C(=O)NCCC3=CCCCC3)CC2)c1 | -8% | 5%[59 µM] | -14% | -10% | 22µM* | 3%
O=C(CSC1=NC2(CCCCC2)N=C1c1ccccc1)Nc1ccc2c(c1)OCCO2 | 2% | 4% | ? | -2% | 37% | 6%
Cc1cnc(CNc2ncncc2-c2ccc(N(C)C)cc2)cn1 | / | -46%[0.501 µM] | 7% | / | -5% | 79µM*
N#CC(C#N)=Cc1ccc(-c2ccc(S(=O)(=O)N=C(N)N)cc2)o1 | 0% | 3.5µM* | -16% | -10% | ? | ?
COc1cc(NC(=O)CN2CCN(c3ccccc3F)CC2)cc(OC)c1 | 0% | -17%[12.7 µM] | -7% | -4% | 22µM* | 1%
COC(=O)C(NNc1ccccc1)(NC(=O)c1ccc(F)cc1)C(F)(F)F (stereo not drawn) | / | 35µM* | 20% | -13% | ? | -6%
CC(C(=O)N1CCN(C2c3ccccc3-c3ccccc32)CC1)N1C(=O)c2ccccc2C1=O (stereo not drawn) | 4% | -18%[59 µM] | ? | -1% | 7% | -14%
COc1ccc(NC(=O)CN2CCN(c3ccccc3F)CC2)c(OC)c1 | / | 5%[12.7 µM] | -14%[46 µM] | -3% | / | /
COc1cccc(NC(=O)Cc2nnc(SCCOc3ccccc3)n2C)c1 | 10% | -36%[12.7 µM] | 2% | -1% | -11% | 10%
C/C(CCN1CCc2nc(-c3ccccc3)c(-c3ccccc3)cc2C1)=N\O[C@@H](C)c1cn([C@H](CO)Cc2ccccc2)nn1 | -9% | 45µM* | -10% | 16% | 3%[13.5 µM] | 24%
CCc1ccc(N=c2c([N+](=O)[O-])nn(-c3ccc4c(c3)OCCO4)n2O)cc1 | -24% | 18µM* | / | -40% | -14% | -14%
CCCCC1(C)NC(=O)N(CC(=O)Nc2ccc(S(=O)(=O)N3CCOCC3)cc2)C1=O (stereo not drawn) | 5% | -40%[59 µM] | 6% | -6% | 3.2µM* | -3%
Cc1ccsc1C1C(C#N)=C(N)OC2=C1C(=O)CCC2 (stereo not drawn) | 0% | 23% | / | 0% | 5% | 56µM*

Bioassay records deposited in PubChem BioAssay by National Center for Advancing Translational Sciences (NCATS).
